In PubChem BioAssay (NCI):
Where “and” joins values, the source holds several entries; their conditions need not be identical. Identical values can stand only once. The panel holds about 83,000 compounds, 20% with a hit somewhere; the sample as a whole holds those more often.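 Single-dose data. Exposure time 48 hours. Values below 10 considered active.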 Calls of active or inactive are those of the source.

Key:
Experiment in all cases: NCI-60 one-dose screen, 48 h (100 = growth as untreated, 0 = no growth, -100 = all killed)
Conditions in all cases: 10 µM unless noted
[1] = system: NCI-H23 lung
[2] = system: NCI-H226 lung
[3] = system: NCI-H322M lung
[4] = system: HOP-62 NSCLC
[5] = system: NCI-H460 lung
[6] = system: HOP-92 NSCLC
[7] = system: NCI-H522 lung
[8] = system: A549/ATCC NSCLC
[9] = system: 786-0 renal
[10] = system: COLO 205 colon
[11] = system: DU-145 prostate
[12] = system: K-562 leukemia
[13] = system: MALME-3M melanoma
[14] = system: MDA-MB-231 breast
[15] = system: RXF 393 renal
[16] = system: SF-268 CNS
[17] = system: SF-295 CNS
[18] = system: SF-539 CNS
[19] = system: UACC-257 melanoma
[20] = system: M14 melanoma

Measured: growth

O=C(Nc1ncc(Cc2cccc(C(F)(F)F)c2)s1)c1ccc2c(c1)OCCO2
inactive: [1] 31.2% | [2] 21.3% | [3] 54.1% | [4] 25.2% | [6] 51.3% | [8] 17.2% | [9] 39.9% | [11] 15.1% | [13] 50.1% | [14] 30.2% | [15] 19.6% | [16] 38.3% | [19] 45.5% | [20] 21.6%
active: [5] 6.46% | [7] 8.7% | [10] -7.82% | [12] 8.17% | [17] 8.97% | [18] -0.654%

C#CCOc1cccc(Nc2ncc3ncn(C4CCN(C(=O)CCl)C4)c3n2)c1 (stereo not given)
active: [7] -77.4% [6.25 µM] | [9] -4.37% [6.25 µM] | [10] -84% [6.25 µM] | [12] 5.61% [6.25 µM] | [14] 2.24% [6.25 µM] | [15] -51.9% [6.25 µM]
inactive: [1] 45.2% [6.25 µM] | [2] 23.3% [6.25 µM] | [3] 78.6% [6.25 µM] | [4] 78.3% [6.25 µM] | [5] 72.1% [6.25 µM] | [6] 73% [6.25 µM] | [8] 78.5% [6.25 µM] | [11] 84% [6.25 µM] | [13] 14.3% [6.25 µM] | [16] 40.2% [6.25 µM] | [17] 89% [6.25 µM] | [18] 68.7% [6.25 µM] | [19] 72.6% [6.25 µM] | [20] 24% [6.25 µM]

O=C(Nc1ccc2ccccc2c1)c1cc2ccccc2cc1O
active: [16] 7.54%
inactive: [1] 81.5% | [2] 91.6% | [3] 75.7% | [4] 98.8% | [5] 85.4% | [6] 63.7% | [7] 62.6% | [8] 84.6% | [9] 85.6% | [10] 110% | [11] 13.3% | [12] 71.1% | [13] 58.5% | [14] 104% | [15] 115% | [17] 128% | [18] 105% | [19] 85.6% | [20] 99%

COc1ccc(C2Nc3nc(SC)nc(N)c3N=C3c4ccccc4CCC32)cc1 (stereo not given)
inactive: [1] 72.4% | [2] 107% | [3] 109% | [4] 102% | [5] 86.7% | [6] 50.7% | [7] 90.9% | [8] 102% | [9] 93.6% | [10] 112% | [11] 70.9% | [12] 84.5% | [13] 108% | [14] 83.5% | [15] 122% | [16] 73.4% | [17] 105% | [18] 90.5% | [19] 122% | [20] 92.7%

N=c1ccccn1CCO
inactive: [1] 101% | [2] 107% | [3] 96.7% | [4] 110% | [5] 114% | [6] 96.5% | [7] 114% | [8] 99.3% | [9] 102% | [10] 110% | [11] 125% | [12] 108% | [13] 111% | [14] 95% | [15] 114% | [16] 110% | [17] 124% | [18] 107% | [19] 105% | [20] 102%

COc1ccc(-c2csc(NC(=O)CN3CCN(CCO)CC3)n2)cc1NS(=O)(=O)c1cccc2c(N(C)C)cccc12
inactive: [1] 88.1% | [2] 92.5% | [3] 89.9% | [4] 79.9% | [5] 67.1% | [6] 50.7% | [7] 79% | [8] 75.7% | [9] 57.7% | [10] 62% | [11] 78.4% | [12] 23.1% | [14] 71.9% | [15] 57.7% | [16] 81.2% | [17] 29.7% | [18] 65.7% | [19] 68.4%
active: [13] -67.9% | [20] -73.6%

CC(=O)OC[C@]12CCC(C)(C)C=C1[C@H]1CC[C@@H]3[C@@]4(C)CCCNC(C)(C)[C@@H]4CC[C@@]3(C)[C@]1(C)CC2
active: [10] 1.01%
inactive: [1] 65% | [2] 77.9% | [3] 98.9% | [4] 91.8% | [5] 49.4% | [6] 83% | [7] 39.4% | [8] 83% | [9] 82.2% | [11] 87.4% | [12] 14.2% | [13] 41.9% | [14] 82.1% | [15] 89.2% | [16] 81.2% | [17] 100% | [18] 95.2% | [19] 31.9% | [20] 64.8%

CC(=O)Nc1c(I)c(NC(C)=O)c(I)c(C(=O)O)c1I
inactive: [1] 110% | [2] 97.4% and 113% | [3] 102% and 101% | [4] 112% and 97.9% | [5] 109% and 103% | [6] 94.3% | [7] 102% and 24.5% | [8] 105% | [9] 97.3% and 114% | [10] 115% and 119% | [11] 115% and 142% | [12] 69.4% | [13] 93.7% and 84.5% | [14] 105% and 117% | [15] 113% and 25.5% | [16] 107% and 120% | [17] 90.4% and 104% | [18] 99.3% and 99.7% | [19] 105% | [20] 95.9% and 104%

C=C1C(=O)O[C@H]2[C@H]1CC/C(CNS(=O)(=O)c1ccc3ccccc3c1)=C\CC[C@@]1(C)O[C@@H]21
active: [1] -3.15% | [2] -25.4% | [6] -29.6% | [7] -78.6% | [9] -67% | [10] -84.5% | [11] -85% | [12] -19.3% | [13] -22.6% | [14] 2.57% | [15] -80.8% | [18] 9.99% | [19] -54.4% | [20] -32.6%
inactive: [3] 92.1% | [4] 78.4% | [5] 91.7% | [8] 69% | [16] 51.4% | [17] 71.2%

COc1cc(Cl)cc(-c2nn(C(=O)NS(=O)(=O)c3ccc(Cl)cc3)cc2-c2ccncc2)c1
inactive: [1] 89.1% | [2] 70.7% | [3] 96.5% | [4] 59.4% | [5] 111% | [6] 26.6% | [7] 74.3% | [8] 65.1% | [9] 67.9% | [10] 72.1% | [11] 83.8% | [12] 82.2% | [13] 78.1% | [14] 56.8% | [15] 71.2% | [16] 67.5% | [17] 90.6% | [18] 39.6% | [19] 113% | [20] 72.7%

COc1cc(/C=C(/c2ccccc2)[N+](=O)[O-])c(OC)c2c1OCO2
inactive: [2] 24.8% | [16] 21.1% | [17] 28.8% | [19] 17.3% | [20] 11.9%
active: [1] -34.7% | [3] 3.33% | [4] -19.6% | [5] -16.1% | [6] -49.2% | [7] -62.8% | [8] 5.75% | [9] -98% | [10] -53.1% | [11] -87.4% | [12] 0.225% | [13] -49.6% | [14] -47.9% | [15] -79.8% | [18] -90.5%

CCCCC1=C(Br)C(=O)c2nc(C)ccc2C1=O
active: [6] -8.03%
inactive: [1] 92.8% | [2] 91.2% | [3] 88.8% | [4] 89.9% | [5] 98.8% | [7] 62.5% | [8] 92% | [9] 95.2% | [10] 37.1% | [11] 101% | [12] 34% | [13] 83.6% | [14] 80.9% | [15] 90.4% | [16] 92.8% | [17] 103% | [18] 92.6% | [19] 94% | [20] 96%

Cc1ccc(/C=C2\COc3ccc(O)c(O)c3C2=O)cc1
inactive: [1] 29.1% | [2] 61.5% | [3] 31.3% | [8] 27.4% | [10] 30.2% | [12] 13% | [17] 33.1% | [19] 10.1%
active: [4] -1.56% | [5] 8.32% | [6] -18% | [7] -74.8% | [9] -71% | [11] 4.29% | [13] -27.3% | [14] -24.8% | [15] -35.3% | [16] -37.6% | [18] -63.9% | [20] 3.41%
